Test results reported in PubChem BioAssay AID488847 (NMMLSC, 2010).
The whole screen tested about 330,000 compounds, of which about 1,900 (0.58%) were called active. This is one part of a sample in which actives are shown more often than they occur. A number with no mark means an inactive call.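 The calls were made as follows: active = inhibition of aptamer binding above 40%, roughly 3 SD of noise, on plates passing a quality check; inactive = the rest.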

Molecular target: Beta-adrenergic receptor kinase 1 (Homo sapiens) (UniProt P25098)
Experiment: compounds blocking aptamer binding on GRK2 – biochemical, human GRK2, bead flow cytometry, HTS, primary screen (AID 488847);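 also: median bead fluorescence of bound FAM aptamer so fluorescent compounds give negative values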
Conditions: FAM-aptamer displacement from GRK2, at 10 µM, active compounds read high

Beta-adrenergic receptor kinase 1 (Homo sapiens), sequence (P25098 whole entry, looked up): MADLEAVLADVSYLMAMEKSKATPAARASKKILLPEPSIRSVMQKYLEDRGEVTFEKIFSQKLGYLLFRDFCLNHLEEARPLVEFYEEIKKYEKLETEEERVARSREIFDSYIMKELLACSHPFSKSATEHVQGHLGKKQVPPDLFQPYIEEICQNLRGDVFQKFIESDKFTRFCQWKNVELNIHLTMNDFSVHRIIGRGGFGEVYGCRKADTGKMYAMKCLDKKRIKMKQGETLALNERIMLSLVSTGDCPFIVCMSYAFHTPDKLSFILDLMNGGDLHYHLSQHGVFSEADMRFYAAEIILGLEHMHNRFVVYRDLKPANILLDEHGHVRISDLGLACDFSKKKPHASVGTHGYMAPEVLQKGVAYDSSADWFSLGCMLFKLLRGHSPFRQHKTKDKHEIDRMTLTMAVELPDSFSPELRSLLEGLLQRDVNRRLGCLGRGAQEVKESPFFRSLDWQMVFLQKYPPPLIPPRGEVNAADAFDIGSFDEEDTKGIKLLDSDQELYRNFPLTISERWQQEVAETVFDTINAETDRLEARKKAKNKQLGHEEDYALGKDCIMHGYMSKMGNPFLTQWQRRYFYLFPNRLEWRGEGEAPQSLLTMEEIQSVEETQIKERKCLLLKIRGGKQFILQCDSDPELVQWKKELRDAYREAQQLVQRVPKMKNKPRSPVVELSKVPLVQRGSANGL

In order of rising inhibition of aptamer binding:
1. CC1O[C@H](OC2C(COC3OC(CO)C(O)[C@H](O)C3O)OC(OC3CC[C@]4(C)C(CC[C@@]5(C)[C@@H]4C=C[C@]46OC[C@@]7(CCC(C)(C)C[C@H]74)C(O)C[C@@]56C)C3(C)C)C(O)C2O)C(O)C(O)C1O (stereo not given in full)  0%
2. COc1ccc(S(=O)(=O)NCC(c2ccc(C)cc2)N2CCN(C)CC2)cc1OC (stereo not given)  0%
3. Cc1ccc(C(CNC(=O)Nc2ccccc2)N2CCN(C)CC2)cc1 (stereo not given)  0%
4. CC(C)CNC(=S)NNC(=O)c1ccccc1OC(F)F  0%
5. Cc1ccc(C(=O)N/C(=C/c2cccnc2)C(=O)O)cc1  0%
6. Cc1ccc2[nH]c(=O)c(-c3nc4c(C)cccn4c3NCc3ccco3)cc2c1  0%
7. Cc1cc(C)cc(N(CC(=O)N2CC=C(c3ccccc3)CC2)S(=O)(=O)c2c(C)noc2C)c1  0%
8. O=c1[nH]nc(Cc2ccccn2)c2ccccc12  0%
9. O=C(Oc1ccc2c(c1)CCC2)N1CCOCC1  0%
10. CS(=O)(=O)N1CCN(c2ccc(C(=O)NC3C4CC5CC(C4)CC3C5)cc2[N+](=O)[O-])CC1 (stereo not given)  0%
11. CC(NC(=O)c1ccc(N2CCNCC2)c([N+](=O)[O-])c1)C12CC3CC(CC(C3)C1)C2 (stereo not given)  0%
12. CC(c1nnc(SCC(=O)Nc2sccc2C#N)n1-c1ccc(Cl)cc1)N(C)C (stereo not given)  0%
13. C/C(=N\N=C(N)N)c1ccc(Cl)cc1  0%
14. COc1cc2c(-c3ccc4c(c3)OCO4)c(-c3ccsc3)oc(=O)c2cc1OC  0%
15. COc1ccccc1NC(=O)COc1ccc(C(=O)OCC(=O)N(C(C)C)C(C)C)cc1OC  0%
16. Cn1c(N2CCOCC2)c(C=O)c2ccccc21  0%
17. Cc1ccc(CNC(=O)c2cc(-c3ccccc3C)n(CC3CC(c4cccc([N+](=O)[O-])c4)=NO3)n2)cc1 (stereo not given)  0%
18. CCOC(=O)c1ccc(N/C(=N/S(=O)(=O)c2ccccc2)c2ccccc2)cc1  0%
19. CN(Cc1ccccc1)C(=O)c1ccc(COc2ccccc2)cc1  0%
20. c1ccc(Cc2cc[n+](Cc3ccccc3)cc2)cc1  0%
21. O=C(CCc1n[nH]c(=O)[nH]c1=O)N/N=C/c1ccc(Br)o1  0%
22. CONC(=O)c1cc(OCC(F)(F)F)ccc1OCC(F)(F)F  0%
23. O=C(Nc1ccccc1)Nc1ccc(C(F)(F)F)cn1  0%
24. Cc1nn(CC(=O)NCc2ccccn2)c(C)c1[N+](=O)[O-]  1%
25. Cc1cccc(N(C(=O)c2sc(C)nc2C)C(C(=O)NCC2CCCO2)c2ccccc2)c1 (stereo not given)  1%
26. CCn1nc(C)c(NC(=O)/C=C/c2ccc(OC)c(COc3ccc(Br)cc3)c2)c1C  1%
27. COc1ccc(C(=O)CCC(=O)Nc2ccc(Cl)cc2)cc1  1%
28. O=C(C1CCC1)N1CCN(S(=O)(=O)c2ccc([N+](=O)[O-])cc2)CC1  1%
29. CC(=O)c1c(C)[nH]c(C(=O)N2CCN(S(=O)(=O)c3ccc(F)c(F)c3)CC2)c1C  1%
30. CN(CC(=O)O)C(=O)c1ccccc1  1%
31. O=C(ON=C1CCN(S(=O)(=O)c2ccccc2)CC1)c1ccc(Cl)cc1  1%
32. Cc1nnc(NC(=O)CCC(=O)N2CCC(C)CC2)s1  2%
33. C=CC[C@@H](CC(=O)N[C@@H](CO)Cc1ccccc1)C(=O)N[C@H](COC(=O)[C@H](CC=C)CC(=O)OC(C)(C)C)Cc1ccccc1  3%
34. CCC(C)(C(=O)NC1CCCC1)N(C(=O)CNC(C)=O)c1ccc(C)cc1 (stereo not given)  3%
35. CCCCN(CC)C(=O)c1ccc2c(c1)OCO2  3%
36. COc1ccc(NC(=O)COc2ccc(C(=O)OCC(=O)N(C)C3CCS(=O)(=O)C3)cc2OC)cc1 (stereo not given)  3%
37. CCOC(=O)c1cccc(NC(=O)c2ccc(F)cc2F)c1  3%
38. O=C(COC(=O)CSc1ccccc1)Nc1ccc(F)cc1F  3%
39. O=C(NCCCN1CCCCC1)c1ccc2c(c1)NC(=O)C(N1CCOCC1)S2 (stereo not given)  3%
40. CC(C)(C)NC(=O)/C(=C/c1cccnc1)NC(=O)c1ccco1  4%
41. COCCCNC(=O)CN1CCN(Cc2ccccc2Cl)C1=O  4%
42. Cc1ccc(S(=O)(=O)N2CCCC(C(=O)N3CCN(C)CC3)C2)cc1 (stereo not given)  4%
43. Cc1ccc(OCc2cc(C(=O)N(C)CCn3ccnc3C)no2)cc1C  4%
44. CC1=NCCN1S(=O)(=O)c1ccc(Br)c(C)c1  8%
45. O=C(CCC(=O)N/N=C/c1ccc(Br)o1)N/N=C/c1ccc(Br)o1  13%
46. C=CC[C@@H](CC(=O)N[C@H](CO)Cc1ccccc1)C(=O)N[C@H](C)COC(=O)[C@@H](CC=C)Cc1ccc(F)cc1  26%
47. O=C(NCc1cccc(Cl)c1)C1CCC(=O)N(C2CC2)C1 (stereo not given)  30%

`Cc1ccc(C(CNC(=O)Nc2cccc(C)c2)N2CCN(C)CC2)cc1` (stereo not given) was tested, and the inhibition of aptamer binding was 53% (active).
In the case of `C=CC[C@@H](CC(=O)N[C@@H](CO)Cc1ccccc1)C(=O)NCCOC(=O)[C@@H](CC=C)CC(=O)OC(C)(C)C`, the inhibition of aptamer binding is reported as 94% (active).
For `O=C(O)/C(=C/c1cccnc1)NC(=O)c1ccccc1`, the inhibition of aptamer binding was 53% (active).
For `Cc1ccccc1CN1CCN(CC(=O)NCc2ccccn2)C1=O`, the inhibition of aptamer binding was 51% (active).
In the case of `O=C(NC1C2CC3CC(C2)CC1C3)c1ccc(N2CCNCC2)c([N+](=O)[O-])c1` (stereo not given), the inhibition of aptamer binding is reported as 98% (active).
In the case of `C/C(=N\OCC(=O)O)c1ccc(Cl)cc1`, the inhibition of aptamer binding is reported as 58% (active).
In the case of `O=C(C1CCCN(S(=O)(=O)c2ccc([N+](=O)[O-])cc2)C1)N1CCCCC1` (stereo not given), the inhibition of aptamer binding is reported as 53% (active).
With `CCC(C)(C(=O)NC1CCCCC1)N(C)C(=O)c1ccc2c(c1)OCO2` (stereo not given) the inhibition of aptamer binding was 47% (active).
`COc1cc(C(=O)OCC(=O)N(CC(C)C)C2CCS(=O)(=O)C2)ccc1OCC(C)C` (stereo not given) was tested, and the inhibition of aptamer binding was 100% (active).
In the case of `O=C(COC(=O)c1ccc(F)cc1F)Nc1ncccn1`, the inhibition of aptamer binding is reported as 60% (active).
With `CN(Cc1ccccc1)C(=O)c1cccc(C(=O)N(C)Cc2ccccc2)c1` the inhibition of aptamer binding was 49% (active).
With `O=C(CCNC(=O)c1ccccc1)NN=Cc1ccc(Br)o1` the inhibition of aptamer binding was 58% (active).
With `O=C(NC(=O)c1cc(OCC(F)(F)F)ccc1OCC(F)(F)F)Nc1ccccc1` the inhibition of aptamer binding was 98% (active).
